{"source": "the supplement of paper PMC11732987", "about": "“Enantioselective OTUD7B fragment discovery through chemoproteomics screening and high-throughput optimisation” (Communications Chemistry, 2025)", "note": "A number with no mark means an inactive call."}
{"compound": "ClCC(=O)NC1(CCCC1)C#N", "assay": "log2 ratio of Biotin-Ahx-Ub-VS probe labelling (compound/DMSO); higher = less target engagement, active = hit call of the paper (q ≤ 0.05, log2 ratio ≤ -1)", "settings": "compound concentration: 50uM; treatment time: 3 h", "method": "(§1)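 Round 2 competitive ABPP in HEK293T lysate. Compounds were tested at 50 and 200 µM for 3 h, followed by Biotin-Ahx-Ub-VS enrichment and diaPASEF LC-MS/MS. Values are the average log2 ratio (compound/DMSO) from an unpaired t-test (n=3 treated, n=26 DMSO).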"}
{"target": "UniProt Q5T2D3", "log2 ratio of Biotin-Ahx-Ub-VS probe labelling": -0.0676}
{"target": "USP34 (UniProt Q70CQ2)", "log2 ratio of Biotin-Ahx-Ub-VS probe labelling": -0.504}
{"target": "OTUD6B (UniProt Q8N6M0)", "log2 ratio of Biotin-Ahx-Ub-VS probe labelling": -0.241}
{"target": "USP36 (UniProt Q9P275)", "sequence (Q9P275 whole entry)": "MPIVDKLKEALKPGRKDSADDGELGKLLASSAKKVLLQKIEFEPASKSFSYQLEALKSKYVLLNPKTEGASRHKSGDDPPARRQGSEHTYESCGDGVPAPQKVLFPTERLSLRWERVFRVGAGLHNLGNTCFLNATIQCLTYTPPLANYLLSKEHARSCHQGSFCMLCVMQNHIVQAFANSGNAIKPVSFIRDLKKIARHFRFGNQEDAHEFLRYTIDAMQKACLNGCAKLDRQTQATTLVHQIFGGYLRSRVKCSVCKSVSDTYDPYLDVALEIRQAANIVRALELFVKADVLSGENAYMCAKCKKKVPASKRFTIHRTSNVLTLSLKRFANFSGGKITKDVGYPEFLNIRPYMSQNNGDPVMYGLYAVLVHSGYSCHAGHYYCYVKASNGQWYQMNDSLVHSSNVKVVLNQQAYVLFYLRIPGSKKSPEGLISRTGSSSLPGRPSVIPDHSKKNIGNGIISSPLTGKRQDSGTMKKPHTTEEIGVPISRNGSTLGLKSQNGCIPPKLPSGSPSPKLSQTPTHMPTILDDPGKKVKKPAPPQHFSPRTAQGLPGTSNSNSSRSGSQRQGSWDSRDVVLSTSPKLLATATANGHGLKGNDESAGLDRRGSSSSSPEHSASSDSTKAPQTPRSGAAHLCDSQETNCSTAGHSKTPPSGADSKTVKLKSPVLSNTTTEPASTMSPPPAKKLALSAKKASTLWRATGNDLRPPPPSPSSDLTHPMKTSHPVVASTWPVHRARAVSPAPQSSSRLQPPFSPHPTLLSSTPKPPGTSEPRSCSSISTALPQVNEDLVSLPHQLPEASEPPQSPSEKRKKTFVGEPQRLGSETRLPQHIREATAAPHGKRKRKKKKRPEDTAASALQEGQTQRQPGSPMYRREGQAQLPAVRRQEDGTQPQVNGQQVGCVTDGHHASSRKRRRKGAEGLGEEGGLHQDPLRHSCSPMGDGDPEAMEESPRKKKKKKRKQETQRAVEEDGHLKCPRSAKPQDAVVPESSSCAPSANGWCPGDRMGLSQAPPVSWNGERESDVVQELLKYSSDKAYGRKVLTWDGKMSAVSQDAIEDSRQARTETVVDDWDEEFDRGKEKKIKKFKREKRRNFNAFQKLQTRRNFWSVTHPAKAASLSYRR", "log2 ratio of Biotin-Ahx-Ub-VS probe labelling": -0.292}
{"target": "OTUB1 (UniProt Q96FW1)", "sequence (Q96FW1 whole entry)": "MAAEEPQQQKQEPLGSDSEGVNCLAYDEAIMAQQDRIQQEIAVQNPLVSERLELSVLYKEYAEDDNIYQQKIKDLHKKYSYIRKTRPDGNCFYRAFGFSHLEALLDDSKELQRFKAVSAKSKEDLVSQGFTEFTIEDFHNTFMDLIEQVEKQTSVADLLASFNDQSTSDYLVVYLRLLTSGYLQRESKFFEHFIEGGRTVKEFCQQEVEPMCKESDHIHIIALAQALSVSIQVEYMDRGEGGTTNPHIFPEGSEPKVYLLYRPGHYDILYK", "log2 ratio of Biotin-Ahx-Ub-VS probe labelling": -0.00568}
{"target": "USP25 (UniProt Q9UHP3)", "log2 ratio of Biotin-Ahx-Ub-VS probe labelling": -0.312}
{"target": "USP54 (UniProt Q70EL1)", "log2 ratio of Biotin-Ahx-Ub-VS probe labelling": -0.959}
{"target": "USP9X (UniProt Q93008)", "log2 ratio of Biotin-Ahx-Ub-VS probe labelling": -0.227}
{"target": "USP48 (UniProt Q86UV5)", "log2 ratio of Biotin-Ahx-Ub-VS probe labelling": -0.156}
{"target": "USP24 (UniProt Q9UPU5)", "sequence (Q9UPU5 whole entry)": "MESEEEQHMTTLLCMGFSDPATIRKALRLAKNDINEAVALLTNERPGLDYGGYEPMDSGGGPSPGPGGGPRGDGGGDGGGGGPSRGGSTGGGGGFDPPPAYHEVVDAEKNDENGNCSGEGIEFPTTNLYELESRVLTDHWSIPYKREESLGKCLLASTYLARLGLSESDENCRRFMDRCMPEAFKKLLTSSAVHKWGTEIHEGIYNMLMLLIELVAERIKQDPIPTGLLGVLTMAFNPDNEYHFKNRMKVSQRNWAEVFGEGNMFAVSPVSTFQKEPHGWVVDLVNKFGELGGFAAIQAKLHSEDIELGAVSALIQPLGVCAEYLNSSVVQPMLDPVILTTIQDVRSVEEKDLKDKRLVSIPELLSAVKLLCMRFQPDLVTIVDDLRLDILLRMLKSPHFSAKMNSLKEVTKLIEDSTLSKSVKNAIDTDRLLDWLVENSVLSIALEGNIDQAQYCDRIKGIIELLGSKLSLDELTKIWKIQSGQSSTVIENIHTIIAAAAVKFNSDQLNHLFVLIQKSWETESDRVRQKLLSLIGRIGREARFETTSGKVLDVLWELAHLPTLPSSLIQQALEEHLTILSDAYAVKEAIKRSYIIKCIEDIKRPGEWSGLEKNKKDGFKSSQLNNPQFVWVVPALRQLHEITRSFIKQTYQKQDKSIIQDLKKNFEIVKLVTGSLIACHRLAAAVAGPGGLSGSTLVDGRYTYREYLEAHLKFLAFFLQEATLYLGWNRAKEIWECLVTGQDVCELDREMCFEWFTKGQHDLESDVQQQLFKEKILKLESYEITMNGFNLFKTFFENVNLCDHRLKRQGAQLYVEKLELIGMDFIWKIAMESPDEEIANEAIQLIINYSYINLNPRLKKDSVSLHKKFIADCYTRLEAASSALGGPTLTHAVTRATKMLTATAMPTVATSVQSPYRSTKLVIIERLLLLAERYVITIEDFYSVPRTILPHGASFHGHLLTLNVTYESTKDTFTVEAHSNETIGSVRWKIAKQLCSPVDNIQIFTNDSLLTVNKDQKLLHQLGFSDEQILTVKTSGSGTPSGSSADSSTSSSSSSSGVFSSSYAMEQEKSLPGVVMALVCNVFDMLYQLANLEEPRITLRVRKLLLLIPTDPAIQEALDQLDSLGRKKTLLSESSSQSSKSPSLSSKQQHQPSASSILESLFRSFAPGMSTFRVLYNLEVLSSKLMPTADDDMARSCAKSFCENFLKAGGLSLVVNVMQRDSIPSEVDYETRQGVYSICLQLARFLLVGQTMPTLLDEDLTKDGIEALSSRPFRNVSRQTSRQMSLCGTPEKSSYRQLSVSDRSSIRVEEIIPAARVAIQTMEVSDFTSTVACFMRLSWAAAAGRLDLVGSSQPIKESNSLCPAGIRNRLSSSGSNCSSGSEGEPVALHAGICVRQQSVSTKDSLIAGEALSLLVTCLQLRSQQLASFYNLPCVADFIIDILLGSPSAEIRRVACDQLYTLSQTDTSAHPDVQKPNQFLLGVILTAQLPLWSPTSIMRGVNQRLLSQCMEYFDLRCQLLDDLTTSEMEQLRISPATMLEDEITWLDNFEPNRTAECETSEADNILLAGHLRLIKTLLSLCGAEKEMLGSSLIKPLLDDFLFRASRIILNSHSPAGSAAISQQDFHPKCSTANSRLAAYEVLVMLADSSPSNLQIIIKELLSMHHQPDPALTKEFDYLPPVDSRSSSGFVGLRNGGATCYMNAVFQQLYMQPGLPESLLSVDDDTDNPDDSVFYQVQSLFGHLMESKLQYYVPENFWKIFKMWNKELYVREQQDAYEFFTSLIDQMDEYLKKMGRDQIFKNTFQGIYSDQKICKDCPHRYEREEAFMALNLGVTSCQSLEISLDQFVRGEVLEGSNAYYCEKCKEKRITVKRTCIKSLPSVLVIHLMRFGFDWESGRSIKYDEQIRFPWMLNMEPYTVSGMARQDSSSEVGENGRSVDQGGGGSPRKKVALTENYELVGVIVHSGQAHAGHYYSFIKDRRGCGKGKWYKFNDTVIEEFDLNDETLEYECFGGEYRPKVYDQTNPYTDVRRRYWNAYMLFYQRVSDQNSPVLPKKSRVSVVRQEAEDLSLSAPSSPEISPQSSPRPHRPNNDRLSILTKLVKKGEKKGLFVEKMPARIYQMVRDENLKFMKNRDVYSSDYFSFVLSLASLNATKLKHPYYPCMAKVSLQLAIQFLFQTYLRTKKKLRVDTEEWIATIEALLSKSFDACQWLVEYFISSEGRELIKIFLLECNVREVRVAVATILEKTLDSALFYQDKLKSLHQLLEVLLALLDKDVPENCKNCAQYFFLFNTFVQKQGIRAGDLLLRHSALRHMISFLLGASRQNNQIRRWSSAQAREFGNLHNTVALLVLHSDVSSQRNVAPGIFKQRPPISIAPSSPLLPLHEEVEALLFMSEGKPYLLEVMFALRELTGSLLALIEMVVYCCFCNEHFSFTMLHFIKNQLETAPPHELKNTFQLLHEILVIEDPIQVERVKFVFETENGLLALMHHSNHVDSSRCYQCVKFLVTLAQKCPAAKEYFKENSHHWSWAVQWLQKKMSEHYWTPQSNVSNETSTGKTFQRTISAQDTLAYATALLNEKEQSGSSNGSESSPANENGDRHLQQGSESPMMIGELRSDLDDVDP", "log2 ratio of Biotin-Ahx-Ub-VS probe labelling": -0.0634}
{"target": "USP10 (UniProt Q14694)", "log2 ratio of Biotin-Ahx-Ub-VS probe labelling": -0.0318}
{"target": "USP12 (UniProt O75317)", "log2 ratio of Biotin-Ahx-Ub-VS probe labelling": -0.429}
{"target": "MINDY4 (UniProt Q4G0A6)", "log2 ratio of Biotin-Ahx-Ub-VS probe labelling": -0.742}
{"target": "UCHL3 (UniProt P15374)", "log2 ratio of Biotin-Ahx-Ub-VS probe labelling": -0.252}
{"target": "USP39 (UniProt Q53GS9)", "sequence (Q53GS9 whole entry)": "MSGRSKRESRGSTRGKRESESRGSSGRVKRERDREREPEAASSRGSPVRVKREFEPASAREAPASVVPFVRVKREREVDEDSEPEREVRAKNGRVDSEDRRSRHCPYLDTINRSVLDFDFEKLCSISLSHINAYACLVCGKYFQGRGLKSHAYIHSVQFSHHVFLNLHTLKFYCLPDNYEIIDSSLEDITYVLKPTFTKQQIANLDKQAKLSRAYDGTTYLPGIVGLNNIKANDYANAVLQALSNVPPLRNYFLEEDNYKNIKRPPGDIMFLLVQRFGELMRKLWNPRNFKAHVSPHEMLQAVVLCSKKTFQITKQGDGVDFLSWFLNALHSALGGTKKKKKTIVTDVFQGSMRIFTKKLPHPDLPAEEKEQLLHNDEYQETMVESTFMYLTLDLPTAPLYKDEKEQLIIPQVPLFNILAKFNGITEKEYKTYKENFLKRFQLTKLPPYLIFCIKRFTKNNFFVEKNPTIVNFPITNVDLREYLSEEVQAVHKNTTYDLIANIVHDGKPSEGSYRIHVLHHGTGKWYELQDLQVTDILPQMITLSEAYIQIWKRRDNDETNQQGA", "log2 ratio of Biotin-Ahx-Ub-VS probe labelling": 0.213}
{"target": "UniProt O00487", "log2 ratio of Biotin-Ahx-Ub-VS probe labelling": 0.252}
{"target": "USP4 (UniProt Q13107)", "log2 ratio of Biotin-Ahx-Ub-VS probe labelling": -0.0435}
{"target": "USP28 (UniProt Q96RU2)", "log2 ratio of Biotin-Ahx-Ub-VS probe labelling": 0.02}
{"target": "USP42 (UniProt Q9H9J4)", "log2 ratio of Biotin-Ahx-Ub-VS probe labelling": -0.155}
{"target": "USP46 (UniProt P62068)", "sequence (P62068 whole entry)": "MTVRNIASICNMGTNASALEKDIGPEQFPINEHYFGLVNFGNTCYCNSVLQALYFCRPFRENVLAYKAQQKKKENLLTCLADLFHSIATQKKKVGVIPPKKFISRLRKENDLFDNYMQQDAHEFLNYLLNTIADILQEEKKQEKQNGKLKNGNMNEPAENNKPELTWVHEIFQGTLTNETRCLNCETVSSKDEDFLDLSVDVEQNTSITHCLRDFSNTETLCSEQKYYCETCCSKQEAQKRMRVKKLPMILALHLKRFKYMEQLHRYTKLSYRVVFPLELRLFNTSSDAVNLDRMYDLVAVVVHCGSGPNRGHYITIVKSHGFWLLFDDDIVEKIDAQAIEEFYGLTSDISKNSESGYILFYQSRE", "log2 ratio of Biotin-Ahx-Ub-VS probe labelling": -0.274}
{"compound": "ClCC(=O)NC1(CCCC1)C#N", "assay": "log2 ratio of Biotin-Ahx-Ub-VS probe labelling (compound/DMSO); higher = less target engagement, active = hit call of the paper (q ≤ 0.05, log2 ratio ≤ -1)", "settings": "compound concentration: 200uM; treatment time: 3 h", "method": "as §1"}
{"target": "UniProt Q5T2D3", "log2 ratio of Biotin-Ahx-Ub-VS probe labelling": -0.0477}
{"target": "USP34 (UniProt Q70CQ2)", "log2 ratio of Biotin-Ahx-Ub-VS probe labelling": -0.364}
{"target": "OTUD6B (UniProt Q8N6M0)", "log2 ratio of Biotin-Ahx-Ub-VS probe labelling": -0.219}
{"target": "USP36 (UniProt Q9P275)", "log2 ratio of Biotin-Ahx-Ub-VS probe labelling": -0.22}
{"target": "OTUB1 (UniProt Q96FW1)", "log2 ratio of Biotin-Ahx-Ub-VS probe labelling": 0.00171}
{"target": "USP25 (UniProt Q9UHP3)", "log2 ratio of Biotin-Ahx-Ub-VS probe labelling": "-1.01 (active)"}
{"target": "USP54 (UniProt Q70EL1)", "log2 ratio of Biotin-Ahx-Ub-VS probe labelling": "-2.5 (active)"}
{"target": "USP9X (UniProt Q93008)", "log2 ratio of Biotin-Ahx-Ub-VS probe labelling": -0.123}
{"target": "USP48 (UniProt Q86UV5)", "log2 ratio of Biotin-Ahx-Ub-VS probe labelling": -0.0443}
{"target": "USP24 (UniProt Q9UPU5)", "log2 ratio of Biotin-Ahx-Ub-VS probe labelling": -0.175}
{"target": "USP10 (UniProt Q14694)", "log2 ratio of Biotin-Ahx-Ub-VS probe labelling": -0.0398}
{"target": "USP12 (UniProt O75317)", "log2 ratio of Biotin-Ahx-Ub-VS probe labelling": 0.0646}
{"target": "MINDY4 (UniProt Q4G0A6)", "log2 ratio of Biotin-Ahx-Ub-VS probe labelling": 0.517}
{"target": "UCHL3 (UniProt P15374)", "log2 ratio of Biotin-Ahx-Ub-VS probe labelling": -0.294}
{"target": "USP39 (UniProt Q53GS9)", "log2 ratio of Biotin-Ahx-Ub-VS probe labelling": -0.0479}
{"target": "UniProt O00487", "log2 ratio of Biotin-Ahx-Ub-VS probe labelling": 0.0206}
{"target": "USP4 (UniProt Q13107)", "log2 ratio of Biotin-Ahx-Ub-VS probe labelling": -0.588}
{"target": "USP28 (UniProt Q96RU2)", "log2 ratio of Biotin-Ahx-Ub-VS probe labelling": -0.257}
{"target": "USP42 (UniProt Q9H9J4)", "log2 ratio of Biotin-Ahx-Ub-VS probe labelling": -0.0948}
{"target": "USP46 (UniProt P62068)", "log2 ratio of Biotin-Ahx-Ub-VS probe labelling": -0.249}
